# Source: PubChem BioAssay (Tox21)
# Results filed as inconclusive are left out. Where a call stands in place of a potency, no number is given. The source made the active and inactive calls. The call rests on the fitted dose curve; in most records, active means well fitted cell-killing curve with a large enough effect in the repeat runs; inconclusive means weak or mixed curves, or effect the other way; inactive means flat fitted curve, though single readings scatter.
# Experiment: cAMP Responsive Elements (CRE) small molecule agonists, cell-based qHTS assay: qHTS cell viability counter screen (AID 2060914); further: nearly all actives have a fitted effect of over 50% in size
# Details: CRE-bla HEK293T viability, CellTiter-Glo luminescence, 5 h; series mostly up to 92.4 µM
# Method in brief: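 In the same wells as the reporter read, viability of CRE-bla HEK 293T cells was quantified by CellTiter-Glo luminescence after a 3 h compound exposure.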
SMILES,Potency,"activity change, negative = cytotoxicity"
C/C=C/CO,inactive,
CN1CCC(OC(c2ccccc2)c2ccccc2)CC1,inactive,
O=C(O)CCS,inactive,
CC(Cl)C(Cl)Cl (stereo not given),inactive,
COc1cc(C(=O)OC(COCCC(C)C)CN2CCOCC2)cc(OC)c1OC (stereo not given),inactive,
CC(C)OP(=O)(CP(=O)(OC(C)C)OC(C)C)OC(C)C,inactive,
O=[N+]([O-])c1cccc(S(=O)(=O)O)c1,inactive,
C[C@H](CCC(=O)O)[C@H]1CC[C@H]2[C@@H]3[C@H](O)C[C@@H]4C[C@H](O)CC[C@]4(C)[C@H]3C[C@H](O)[C@]12C,inactive,
COc1ccc(-c2ccc3cc(C(=O)O)ccc3c2)cc1C12CC3CC(CC(C3)C1)C2,inactive,
c1ccc(SCCSc2ccccc2)cc1,inactive,
CCOC(=O)COc1cc(-n2ncc(C(F)(F)F)c(C)c2=O)c(F)cc1Cl,inactive,
c1ccc(CNCc2ccccc2)cc1,inactive,
CCC[Si](OC)(OC)OC,inactive,
CCCCCOC(=O)c1ccc(O)cc1,inactive,
COc1cc(C(C)=O)ccc1OCCCN1CCC(c2noc3cc(F)ccc23)CC1,inactive,
NC12CC3CC(CC(C3)C1)C2,inactive,
CCCCC(CC)COC(=O)C(C#N)=C(c1ccccc1)c1ccccc1 (stereo not given),inactive,
O=C(O)C[C@H](NC(=O)OCc1ccccc1)C(=O)O,inactive,
c1cc(C(c2ccc(OCC3CO3)cc2)C(c2ccc(OCC3CO3)cc2)c2ccc(OCC3CO3)cc2)ccc1OCC1CO1 (stereo not given),inactive,
CC(=O)OCC(C)C,inactive,

SMILES,Potency,"activity change, negative = cytotoxicity"
CC/C=C\CC1=C(C)CCC1=O,inactive,
CC(C)CCCCCCN,inactive,
COC(=O)c1ccc(C)cc1,inactive,
C=COCCOCCOC=C,inactive,
C1CCC2=NCCCN2CC1,inactive,
Oc1ccc(C2CNCCc3c2cc(O)c(O)c3Cl)cc1 (stereo not given),inactive,
Cc1ccccc1,inactive,
Nc1nc(=O)n([C@@H]2O[C@H](CO)[C@@H](O)[C@@H]2F)cc1I,inactive,
C=C1CC[C@H]2O[C@]2(C)CC[C@@H]2[C@@H]1CC2(C)C,inactive,
CC(=O)NCCCS(=O)(=O)O,inactive,
CCNc1nc(N)nc(Cl)n1,inactive,
CCCC(=O)OCC,inactive,
CNC(=S)NC,inactive,
Cn1cnc2c1c(=O)[nH]c(=O)n2C,inactive,
CCOC(=O)c1c(N)sc2c1CCN(Cc1ccccc1)C2,inactive,
CO/N=C(\C(=O)O)c1csc(NC(=O)CCl)n1,inactive,
CSc1ccc(O)cc1C,inactive,
CCO,inactive,
O=C(CCCN1CCN(c2ccccn2)CC1)c1ccc(F)cc1,inactive,
BrC/C=C/CBr,,3.61% [at 18.9 µM] (inactive)
